PubChem BioAssay (EPA / NIEHS)
Activity calls are given as the source filed them. How the source made its calls: active means hit-call score of the fitted dose curve at least 0.9, where 1 is the maximum; inactive means score below 0.9.

Assay: ATG_NF_kB_CIS: Attagene CIS-FACTORIAL HepG2 Assay for human Nuclear Factor Kappa B (NF-kB) (AID 2282991)
Conditions: HepG2 Attagene cis-factorial NF-kB reporter mRNA; actives raise or lower the signal
How it was run: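 Measures mRNA induction of an NF-kB-responsive cis-element reporter in HepG2 cells transfected with multiple reporter units, sampled 24 h post-dosing; quantified by fluorescence after RT-PCR and capillary electrophoresis, fitted for activation or inhibition against DMSO.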

For `CN(C)[C@@H]1C(=O)C(C(N)=O)=C(O)[C@@]2(O)C(=O)C3=C(O)c4c(O)ccc(Cl)c4[C@@](C)(O)[C@H]3C[C@@H]12`, which outcome is on record?
Its outcome is “inactive”.

With `Nc1ccc(-c2ccccc2)cc1` as the compound, how does the outcome read?
Its outcome is “inactive”.

With `CCN(N=O)C(N)=O` as the compound, how does the outcome read?
The outcome was “inactive”.

Which AC50 does the source give for `O=CCCl` here?
Its AC50 is 32.7 µM (active).

For `CCCCCCCCCCBr`, which outcome is on record?
Its outcome is “inactive”.

With `C=C(C)[C@@H]1CC=C(C=O)CC1` as the compound, how does the outcome read?
The outcome was “inactive”.

For `BrCC(Br)c1ccccc1` (centres undefined), which outcome is on record?
Its outcome is “inactive”.

For `Cc1cc(Cl)ccc1O`, which outcome is on record?
The outcome was “inactive”.

Which outcome does the source give for `BrCCCCBr` here?
Its outcome is “inactive”.

Which outcome does the source give for `Brc1c(Br)c(Br)c(Oc2c(Br)c(Br)c(Br)c(Br)c2Br)c(Br)c1Br` here?
Its outcome is “inactive”.

With `CC(C)(c1ccc(O)c(-c2ccccc2)c1)c1ccc(O)c(-c2ccccc2)c1` as the compound, how does the outcome read?
Its outcome is “inactive”.

Which outcome does the source give for `CN(N=O)C(N)=O` here?
The outcome was “inactive”.

For `CCNc1nc(NCC)nc(SC)n1`, which outcome is on record?
The outcome was “inactive”.

With `Brc1ccc(Oc2c(Br)cc(Br)cc2Br)c(Br)c1` as the compound, how does the outcome read?
The outcome was “inactive”.

With `Clc1cnc(Oc2ccc(Oc3ncc(Cl)cc3Cl)cc2)c(Cl)c1` as the compound, how does the outcome read?
Its outcome is “inactive”.

With `CCCCCCCCBr` as the compound, how does the outcome read?
Its outcome is “inactive”.

For `Cc1cc(Cl)ccc1OCCCC(=O)O`, which outcome is on record?
Its outcome is “inactive”.

For `CCCCC(CC)C(=O)Cl` (centres undefined), which outcome is on record?
The outcome was “inactive”.

With `CCCCCCCCCCCCBr` as the compound, how does the outcome read?
The outcome was “inactive”.

For `Nc1nc(=S)[nH][nH]1`, which outcome is on record?
The outcome was “inactive”.

With `N#Cc1ccccc1N` as the compound, how does the outcome read?
The outcome was “inactive”.

With `O=[N+]([O-])c1cc([As](=O)(O)O)ccc1O` as the compound, how does the outcome read?
The outcome was “inactive”.

With `N#Cc1ccccc1Cl` as the compound, how does the outcome read?
The outcome was “inactive”.

Which outcome does the source give for `CCOP(=S)(OCC)O/N=C(\C#N)c1ccccc1` here?
The outcome was “inactive”.

For `c1csc(-c2ccc(-c3cccs3)s2)c1`, which outcome is on record?
The outcome was “inactive”.

For `OC(c1ccc(Cl)cc1)(c1ccc(Cl)cc1)c1cccnc1`, which outcome is on record?
Its outcome is “inactive”.

Which outcome does the source give for `CC(C)C(C)(N)C#N` (centres undefined) here?
The outcome was “inactive”.

For `CC(C)CC(C)(c1ccc(O)cc1)c1ccc(O)cc1`, which outcome is on record?
The outcome was “inactive”.

With `OCC(c1ccc(Cl)cc1)c1ccc(Cl)cc1` as the compound, how does the outcome read?
The outcome was “inactive”.

Which outcome does the source give for `FC(F)OCC(F)(F)C(F)(F)F` here?
The outcome was “inactive”.

For `CC(=O)CN(CC(C)=O)N=O`, which outcome is on record?
Its outcome is “inactive”.

Which AC50 does the source give for `CCC[CH2][Sn]([CH2]CCC)([CH2]CCC)[CH2]CCC` here?
The AC50 was 11.1 µM (active).

For `Cc1cc(-c2cc(C)c(N)c(C)c2)cc(C)c1N`, which outcome is on record?
Its outcome is “inactive”.

Which outcome does the source give for `CC(=O)C(F)(F)C(F)(F)F` here?
Its outcome is “inactive”.

With `Cc1ccc(CCl)cc1` as the compound, how does the outcome read?
Its outcome is “inactive”.

Which outcome does the source give for `CC(F)(F)CC(F)(F)F` here?
The outcome was “inactive”.

Which outcome does the source give for `COC(F)(C(F)(F)C(F)(F)F)C(F)(C(F)(F)F)C(F)(F)F` (centres undefined) here?
The outcome was “inactive”.

With `c1ccc2c(c1)Oc1ccccc1O2` as the compound, how does the outcome read?
Its outcome is “inactive”.

Which outcome does the source give for `COC(=O)Nc1cccc(OC(=O)Nc2cccc(C)c2)c1` here?
Its outcome is “inactive”.
